According to PubChem BioAssay:

Assays:
[1] = test system: Botulinum neurotoxin type F light chain protease (Clostridium botulinum); assay: Clostridium botulinum type F light chain protease inhibitors, microsphere substrate cleavage, validation (AID 588459); details: multiplex microsphere protease substrate cleavage assay, flow cytometry; at 10 µM; hits give high values
[2] = molecular target: Botulinum neurotoxin type A (Clostridium botulinum) (UniProt P0DPI0); assay: BoNT/A light chain protease inhibitors, biochemical, multiplex microsphere flow cytometry, validation set (AID 588460); details: at 10 µM, hits give high values
[3] = molecular target: Lethal factor (Bacillus anthracis) (UniProt P15917); assay: Bacillus anthracis lethal factor inhibition, microsphere flow cytometry protease assay, validation at 10 µM (AID 588461); details: multiplex microsphere protease cleavage assay, hits give high values

Measured: inhibition

COc1ccc(-c2c[n+](CC(=O)OC3CC(C)CCC3C(C)C)c3n2CCC3)cc1 (configuration not stated)
inactive: [1] 0.9% | [2] 0.1% | [3] -5.8%

O=C1c2ccccc2N2C(=O)c3ccccc3C2N1Cc1ccco1 (configuration not stated)
inactive: [1] 3.3% | [2] 0.7% | [3] 2.8%

OC[C@H]1O[C@@H](n2cnc3c(Nc4ccccc4)ncnc32)[C@H](O)[C@@H]1O
inactive: [1] 1.4% | [2] -0.2% | [3] -2.1%

COc1ccc2nc(C)cc(Nc3ccccc3O)c2c1
inactive: [1] 1% | [2] 1% | [3] -1.4%

CC(C)NC(=O)c1ccc(C(C)C)cc1
inactive: [1] -2.3% | [2] -1.2% | [3] -2.8%

O=C(O)[C@H](Cc1ccccc1)NC(=O)N1CCC(Cc2ccccc2)CC1
inactive: [1] 5.5% | [2] 0.9% | [3] -2.3%

CC(C)CCc1noc(CN2CCC(CCN3CCCC3=O)CC2)n1
inactive: [1] 1% | [2] 0.2% | [3] 3.1%

CC(/C=C1\SC(=O)N(CCCC(=O)O)C1=O)=C\c1ccccc1
inactive: [1] 3.5% | [2] 1.3% | [3] -5.6%

Cc1ccc2c(c1)OC(=O)CC2c1ccccc1 (configuration not stated)
inactive: [1] -4.2% | [2] -1.1% | [3] -4.4%

CC1(C)C(=O)OC(/C=C\c2ccccc2)C(C)(C)C1=O (configuration not stated)
inactive: [1] 1.5% | [2] 0.1% | [3] 4.5%

O=C(N/N=C\c1cc([N+](=O)[O-])ccc1N1CCOCC1)c1ccccn1
inactive: [1] -0.1% | [2] -1.3% | [3] 2.6%

COc1cccc(NC(=O)C2CC(=O)OC23CCOC(C)(C)C3)c1 (configuration not stated)
inactive: [1] -5.5% | [2] -1.3% | [3] -8.2%

O=[N+]([O-])c1ccc(O)c2ncccc12
inactive: [1] -1.5% | [2] -3.7% | [3] -2.8%

C=CCN1C(=O)c2oc3ccccc3c(=O)c2C1c1ccc(O)c(OC)c1 (configuration not stated)
inactive: [1] -1.5% | [2] -0.6% | [3] 1.1%

COc1ccccc1OCC(=O)O
inactive: [1] 1% | [2] -0.9% | [3] -1.4%

Cc1ccc(S(=O)(=O)Nc2ccc(S(=O)(=O)Nc3cc(C)nc(C)n3)cc2)cc1
inactive: [1] -1.8% | [2] 0.6% | [3] 0.7%

Cc1cccc2c(C(=O)O)cc(-c3cccnc3)nc12
inactive: [1] -2.3% | [2] -0.5% | [3] -6.1%

Cc1cccc(NC(=O)c2cc3ccccc3o2)c1
inactive: [1] 1.3% | [2] -0.4% | [3] -2.2%

CC1(C)Cc2nc3oc4c(NCc5ccccc5)ncnc4c3cc2CO1
inactive: [1] 0.7% | [2] 0.2% | [3] 2.2%

CCOc1ccc2nc(S(N)(=O)=O)sc2c1
inactive: [1] 2% | [2] 0% | [3] 8.4%

CC(C)(C)C(=O)NC(=S)Nc1sc2c(c1C(N)=O)CCC2
inactive: [1] 0.8% | [2] 0.4% | [3] -1.2%

C#CCOc1ccc2c(C)cc(=O)oc2c1
inactive: [1] -2.9% | [2] -2.2% | [3] 4.6%

CN1C(=O)C(O)(CC(=O)/C=C/C=C/c2ccccc2)c2ccccc21 (configuration not stated)
inactive: [1] -1.9% | [2] -0.3% | [3] -0.3%

COc1cccc(N2CC(O)=C(c3nc4ccccc4c(=O)[nH]3)C2=N)c1
inactive: [1] -2.2% | [2] -1.1% | [3] -6.2%

O=C(COc1ccccc1)N1CCN(c2ccccc2)CC1
inactive: [1] -3.8% | [2] 0% | [3] -0.7%

CC1(C)O[C@@H]2C[C@H]3[C@@H]4CCC5=CC(=O)C=C[C@]5(C)[C@@]4(F)[C@@H](O)C[C@]3(C)[C@]2(C(=O)CO)O1
inactive: [1] -2.6% | [2] -3.3% | [3] -3.9%

Nc1ncnc2c1ncn2C1OC(CO)C(O)C1O (configuration not stated)
inactive: [1] 14.6% | [2] -0.2% | [3] 2%

CN(C)CC/C=C1\c2ccccc2COc2ccccc21
inactive: [1] -0.1% | [2] -0.5% | [3] 2.2%

CC(C)[N+]1(C)[C@@H]2CC[C@H]1CC(OC(=O)C(CO)c1ccccc1)C2 (some centres not stated)
inactive: [1] -2.9% | [2] 1% | [3] -3%

Cc1ccc(N2C(=O)c3ccccc3C2=O)cc1C
inactive: [1] -0.3% | [2] 0.5% | [3] -0.8%

CN(C)c1nc(N(C)C)nc(N(C)C)n1
inactive: [1] 6.4% | [2] 2.6% | [3] -4.2%

Nc1nc2c(nc(SCc3ccccc3Br)n2C2OC(CO)C(O)C2O)c(=O)[nH]1 (configuration not stated)
inactive: [1] -2.6% | [2] -1.9% | [3] -1.1%

Cc1ccnc2c1NC(=O)c1cccnc1N2C1CC1
inactive: [1] 0.7% | [2] -0.1% | [3] -4.5%

COc1ccc(C(=O)c2oc3ccc(Br)cc3c2NC(C)=O)cc1
inactive: [1] 0.3% | [2] -1.1% | [3] -3.6%

COc1ccc(C(=O)OCc2cc3cccc(C)c3[nH]c2=O)cc1
inactive: [1] 0.3% | [2] 0.7% | [3] -0.5%

NCCCC(N)(C(=O)O)C(F)F (configuration not stated)
inactive: [1] -3% | [2] 0.5% | [3] -2.1%

COC(=O)c1ccccc1NC(=O)c1ccc(COc2ccc3c(c2)CCC3)cc1
inactive: [1] 2.7% | [2] -0.5% | [3] 2%

Nc1ccc(N)c(C(=O)O)c1
inactive: [1] -6.1% | [2] -14% | [3] -7.2%

COc1ccc2cc(C3(C)NC(=O)NC3=O)ccc2c1 (configuration not stated)
inactive: [1] -0.4% | [2] -0.4% | [3] 0.8%

OC[C@H]1O[C@@H](n2cnc3c(NC4CCCC4)ncnc32)[C@H](O)[C@@H]1O
inactive: [1] -1.4% | [2] 0.2% | [3] -6.9%

O=c1c(C(c2ccccc2)c2c(O)sc3ccccc3c2=O)c(O)sc2ccccc12
inactive: [1] -0.8% | [2] 1.7% | [3] 2.4%

CCOc1cc2oc(=O)c3c(c2cc1Cl)CCC3
inactive: [1] 3% | [2] -0.7% | [3] -2.7%

CCOC(=O)c1cccc(C(=O)OCC)n1
inactive: [1] 3.1% | [2] -0.6% | [3] -6.9%

CC#C[C@]1(O)CC[C@H]2[C@@H]3CCC4=CC(=O)CCC4=C3[C@@H](c3ccc(N(C)C)cc3)C[C@@]21C
inactive: [1] -3.9% | [2] -2% | [3] -7.2%

CC(=O)NCCCCCCNC(C)=O
inactive: [1] 5.8% | [2] 2.3% | [3] 10.8%

C[C@]12C[C@H](O)[C@H]3[C@@H](CCC4=CC(=O)CC[C@@]43C)[C@@H]1CC[C@@H]2C(=O)CO
inactive: [1] 0.1% | [2] -0.6% | [3] -9.2%

Cn1c([N+](=O)[O-])cnc1COC(N)=O
inactive: [1] 1.4% | [2] -0.6% | [3] -1.2%

COc1cccc2c(=O)c(C/C=C(/C)Cl)c(C)[nH]c12
inactive: [1] 1.2% | [2] -1.6% | [3] 3.4%

c1ccc(Cn2ncc3c(Nc4ccccc4)ncnc32)cc1
inactive: [1] 1.6% | [2] -1.4% | [3] -0.5%

COc1ccc(-c2c(C)c3ccc(OCC(C)=O)cc3oc2=O)cc1
inactive: [1] -3.2% | [2] -0.4% | [3] 1.2%

Cc1ccc2nc3c(cc(C(=O)NCC4CCCO4)c(=N)n3CCCOC(C)C)c(=O)n2c1 (configuration not stated)
inactive: [1] 3.3% | [2] -0.1% | [3] -4%

CCc1cccc2c3c([nH]c12)C(CC)(CC(=O)O)OCC3 (configuration not stated)
inactive: [1] -3.9% | [2] -0.3% | [3] -0.8%

COC1=CC(=O)CC(C)C12Oc1c(Cl)c(OC)cc(OC)c1C2=O (configuration not stated)
inactive: [1] -0.7% | [2] -0.1% | [3] -1.8%

CC(=O)CCCCn1c(=O)c2c(ncn2C)n(C)c1=O
inactive: [1] -1.6% | [2] 0.1% | [3] -6.2%

CC1(C(=O)O)CCC(C(=O)NC2CCCCCC2)C1(C)C (configuration not stated)
inactive: [1] -6.8% | [2] -1.2% | [3] -7.7%

CCc1cc2c(=O)c(-c3ccc4c(c3)OCCO4)coc2c(CN2CCCCC2C)c1O (configuration not stated)
inactive: [1] 2.5% | [2] 0.3% | [3] -1%

COc1ccc2c(c1)CC[C@@H]1[C@@H]2CC[C@]2(C)C(=O)CC[C@@H]12
inactive: [1] -4% | [2] -1.5% | [3] -5%

CC(=O)NC1C(OCc2ccccc2)OC(COC(C)=O)C(OC(C)=O)C1OC(C)=O (configuration not stated)
inactive: [1] -1.4% | [2] -1.9% | [3] -2.2%

CC(C)(C)NC[C@H](O)COc1nsnc1N1CCOCC1
inactive: [1] 0.1% | [2] 0% | [3] -3.8%

Cc1nnc(NS(=O)(=O)c2ccc(N)cc2)s1
inactive: [1] 2.8% | [2] -1.1% | [3] -2.8%

COc1ccc(C2NCCC3(O)CCCCC23)c(OC)c1OC (configuration not stated)
inactive: [1] 4.3% | [2] -0.3% | [3] 4.4%

Cc1ccc(/C=N/Nc2nc(C(C)(C)C)cs2)o1
inactive: [1] -1% | [2] -0.3% | [3] -6.6%

CCOC(=O)C(NC(=O)CCC(=O)Nc1ccc(S(N)(=O)=O)cc1)C(O)c1ccccc1 (configuration not stated)
inactive: [1] -0.5% | [2] -1% | [3] 5.9%

O=P(O)(O)CP(=O)(O)O
inactive: [1] -9% | [2] -3% | [3] -3.7%
